Data taken from the supplement of paper PMC6555819.

Test system: VDR:RXRa (NR concentration 270 nM, RXRa partner concentration 90 nM)
Assay: PBM binding z-score (relative to random genomic background probes); higher = stronger binding; sequences stand for … in GC…GCGATTGACAGCGTAGAATGAAGG
Procedure: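 Protein-binding microarray (Agilent 4x180K custom design, double-stranded 60-nt probes: 5' GC cap, 34-nt variable region, 24-nt constant primer region; full probe sequence given). Purified or IVT nuclear receptor:RXRα heterodimers (3:1 NR:RXRα, mostly 270:90 nM) or homodimers were incubated for 1 h in PBS with 2% milk and no ligand, then detected with Alexa488 antibodies. Fluorescence from o1-orientation probes (~5 replicates averaged) was converted to z-scores against 500 random hg19 background probes. Variable regions are seed direct-repeat (DR0–DR5) sites, all their single-nucleotide variants and half-site ablations.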

Row | Sequence | PBM binding z-score
1 | ACTATTAGTTGAGACGAGGGCAAGCGATAGGTTG | 0.29
2 | ATCTGTAGGTAAAAGTTCAGTGAATCCCGAGGAT | 1.27
3 | TCTAGCAGGCCAGAGCGTCACTCAAGAGGTACGG | -0.608
4 | TCGAGTAGGTTGGTCGGGGCATTCAGCCAACATA | 0.314
5 | CGCCCAAGGTCATAGGAGGTCAGTGAAGACAGAT | 6.21
6 | TCTAGCAGGCGAGAGGGTCACTCAAGAGGTACGG | 1.49
7 | GATACAGGGCCAAGGCCAGAGTACGCGTATTGAT | -0.59
8 | CCTTACGGGTCACGAGGTTTTAGCACGACGAGCG | 5.64
9 | TCTTGTATATCAATAGAGGTTAAGAAAGTGCGCT | 2.14
10 | TCTATTAGTTGTAGGGCAACCGACGAGTCCGTTT | 0.713
11 | CCTCGGACGACAGAAGGTCAGAGCTGTCCGCTTT | 0.84
12 | CGCACTAGGTCAAGGACAGTGAATCTCCGCACGC | 1.28
13 | TCAGACAGGTGACGGTAACTCAGGTACGCAGTCG | 0.324
14 | ATCGAAAGGTCGACGAGGTGAGCATACACCGTTT | 5.07
15 | AGAACGAGGGCTCGCTGAGTTGATAGCAGAGTAG | -0.517
16 | AGAATGAGGTTATTAAGATCAGGCAATTGCGGTC | 2.48
17 | TAGCCTAGGACATTCAGGGGCCAGTATAGAAAGC | -0.174
18 | CCTACTGGGCCATTCAGAGGTCGTTGATCATATG | 1.49
19 | TAGCCTAGGTCAGATCGGGCCAATATACGCTATA | 1.01
20 | GGATCGAGGGCAAAGTTGATAGCATCTGTCGACG | 1.44

Row | Sequence | PBM binding z-score
21 | TGTTGTAGATCAATAGAGGTTAAGAAAGTGCGCT | 1.92
22 | TCTTGTAGATCAACAGGAGGTTATGAAAGATCGA | 0.761
23 | CAAACTAGGTCAACGGTCAAAGTCGAGCCAACCA | 2.71
24 | TGTCAAAGTTCAAAGGTAACGGAAGTATCCACAC | 5.14
25 | TTACCAAGGTGAAGGTTGTTGATCCCTCTGTAGA | 0.381
26 | CCTAGCAGGACAGGGTCACTCAAGCATTTCGCTT | 2.9
27 | ATCTCTAGGTAAAGATAATTCAGTGAATGCAAAT | 0.0441
28 | CCGAGTAGCTTATGGGGCATTCAGGCAACGGTGA | -0.651
29 | GCTAGTAGTTGAAAGGGCAACCGAATGATTCTCG | 0.183
30 | CCTACTGGGCCATTCAGAGGTCATTGCTCATATG | 3.84
31 | ATCTCTAGGTAAAGATAGTTCAGTGCATGCAAAT | 0.777
32 | CCTACTGAGCCAAGGTCATTGATCAGTCAAAGCA | 3.63
33 | CGTCCAAGGTCAAACGTCAGTGAAGAGATGACGG | 4.37
34 | TCTATTAGTTGAAAGGCAACCGACGAGTCCGTTT | 0.899
35 | GCTACTGGGGCATCAGCAGGTTACCATAACTTAA | 0.0562
36 | ACTTGCAGGCCAAGGGTCACTCAAGATTAGTCCG | 3.05
37 | CCTCGGAGAACAACAGGAGGTCAGAGCTGCCAGA | 1.47
38 | CCAGACAGGTGAGATGGTAACTCAGCCTCGATTA | -0.293
39 | TCGAGAAGGTTACCAATGGGGCATTCAGCTTTCT | 0.778
40 | TCATATAGGTAATACAGGTGGAAGTCGGCATCTA | 1.14
